This is a sample that favours compounds with a hit; in the whole collection about 19% have one here.
HT1080-NT tox = qHTS for induction of synthetic lethality in tumor cells producing 2HG: qHTS for the HT-1080-NT fibrosarcoma cell line. HT-1080-NT fibrosarcoma viability, CellTiter-Glo ATP luminescence, 48 h. Potency, µM (doses to about 46.1 µM), hits mostly cytotoxic. hit rate 1.6% among 360,000;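 further: NT is the 2HG producing partner of a matched IDH1 knockdown line; nearly all actives have a fitted effect of over 55% in size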
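HT-1080-NT; 750 cells/well; 5% FBS RPMI; 48 h compound, 37 degrees C; CellTiter-Glo luminescence; curve fitting and curve-class assignment.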
IL1B secr inh = qHTS for Inhibitors of Inflammasome Signaling: IL-1-beta AlphaLISA Primary Screen. AID 743279, 2014. activity change, % at 57.5 µM. THP-1 LPS/ATP IL-1B secretion, AlphaLISA, 16 h; active compounds read low. hit rate 4.7% among 360,000; in the data active means activity change below about -50%; inconclusive means mostly about -30% to -49%
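THP-1 cells pretreated 1 hr with compounds (up to 57.5 uM final), then stimulated with LPS (250 ng/mL final) plus ATP (1.25 mM final); secreted IL-1B measured by AlphaLISA after 16 hr, decreased signal indicating inhibition.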
HT1080 IDH1KD tx = qHTS for induction of synthetic lethality in tumor cells producing 2HG: qHTS for the HT-1080-IDH1KD cell line; HT-1080 IDH1 knockdown viability, ATP luminescence, 48 h; Potency, µM (series often up to 46.1 µM), most hits filed as cytotoxic; hit rate 2% among 360,000; AID 686971, 2013
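Using the IDH1-knockdown HT-1080 line run in the same batch and compound series as the NT line, viability after 48 h at 37 °C was determined by CellTiter-Glo luminescence and expressed as % activity.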
TDP1 cell noCPT = qHTS for Inhibitors of human tyrosyl-DNA phosphodiesterase 1 (TDP1): qHTS in cells in absence of CPT; DT40 Tdp1-/- hTDP1 cells, no CPT, ATP luminescence, 48 h; Potency, µM (titrated, usually from 46.2 µM), most hits filed as inhibitors; hit rate 15% among 420,000; further: nearly all actives have a fitted effect of over 55% in size
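Seeded 400 DT40-hTDP1 cells/well (vehicle DMSO, no 20 nM CPT); pinned compounds; ≥48 hr at 37 °C; CellTiter-Glo luminescence as viability measure.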
TDP1 cell CPT = qHTS for Inhibitors of human tyrosyl-DNA phosphodiesterase 1 (TDP1): qHTS in cells in presence of CPT; chicken DT40 Tdp1-/-;hTDP1 cells + 20 nM CPT, ATP luminescence, 48 h; Potency, µM (top dose mostly 46.2 µM), most hits filed as inhibitors; hit rate 12% among 420,000; further: nearly all actives have a fitted effect of over 55% in size
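Cell growth measured by CellTiter-Glo luminescence after a minimum 48 h, 37 C compound exposure with 20 nM CPT in Tdp1-knockout DT40 cells stably expressing hTDP1, seeded 400/well; qHTS titration format.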
Each line names hits and unclear results; the compound was inactive in the other large screens; ! = not active in a repeat. Unless noted, the call rests on the fitted dose curve; in most records, active means well fitted curve in the direction sought with a large enough effect; inconclusive means small, poorly fitted or top-dose-only effect, or another doubt; inactive means no such curve, though single readings can be large; an effect the other way counts as inactive or inconclusive.

O=C(COc1cccc(Br)c1)Nc1ccc(N2CCOCC2)cc1N1CCOCC1	HT1080-NT tox inconclusive, TDP1 cell noCPT inconclusive, TDP1 cell CPT 18µM
OCCC1CN(CC(c2ccccc2)c2ccccc2)CCN1C1CCCC1 (stereo unspecified)	TDP1 cell noCPT 18µM, TDP1 cell CPT inconclusive
COc1ccc(NC(=O)CC2C(=O)N(c3ccc(OC)cc3)C(=O)N2Cc2ccc(OC)c(OC)c2)cc1 (stereo unspecified)	none
CC(Sc1ncc(S(=O)(=O)c2ccc(C(C)C)cc2)c(N)n1)C(=O)Nc1ccccc1 (stereo unspecified)	TDP1 cell noCPT 26µM, TDP1 cell CPT 16µM (no result: HT1080-NT tox, IL1B secr inh, HT1080 IDH1KD tx)
COc1ccc(-c2cnnn2-c2ccc(NC(=O)c3c(F)cccc3F)cc2)cc1	TDP1 cell noCPT 26µM, TDP1 cell CPT 12µM (no result: HT1080-NT tox, IL1B secr inh, HT1080 IDH1KD tx)
Cc1ccccc1N(C(=O)c1ccccn1)C(C(=O)NCc1ccccc1)c1cccnc1 (stereo unspecified)	none
Cc1ccc(C)c(-c2ccc(=O)n(Cc3ccc(F)cc3Cl)n2)c1	IL1B secr inh -75, TDP1 cell noCPT inconclusive, TDP1 cell CPT 18µM!
CCOC(=O)CSC1=NC(=O)/C(=C\c2ccc(Cl)cc2)S1	IL1B secr inh inconclusive, HT1080 IDH1KD tx inconclusive, TDP1 cell noCPT 7.3µM, TDP1 cell CPT 4.6µM
CCOc1ccc(NC(=O)c2cnc(N3CCCC3)nc2C)cc1	TDP1 cell noCPT inconclusive (no result: HT1080-NT tox, IL1B secr inh, HT1080 IDH1KD tx)
OCCN1CCN(C2Cc3cc(Cl)ccc3Sc3ccc(Cl)cc32)CC1 (stereo unspecified) (tested in a mixture with another compound)	HT1080-NT tox inconclusive, IL1B secr inh -98, HT1080 IDH1KD tx inconclusive, TDP1 cell noCPT inconclusive, TDP1 cell CPT 23µM
CCOc1ccc(NCc2nnc(SCC(=O)Nc3nc(-c4ccccc4)cs3)n2-c2ccccc2)cc1	TDP1 cell noCPT 23µM, TDP1 cell CPT inconclusive
COc1ccccc1N(C(C)=O)C1=C(Cl)C(=O)c2ccccc2C1=O	HT1080-NT tox 18µM, IL1B secr inh inconclusive, HT1080 IDH1KD tx 7.3µM, TDP1 cell noCPT 0.73µM, TDP1 cell CPT 0.52µM
CC(=O)Nc1cc(-c2cccc(C(=O)N(C)C)c2)cn2c(-c3ccc(F)c(Cl)c3)cnc12	TDP1 cell noCPT inconclusive, TDP1 cell CPT inconclusive
COc1ccc2nc(NC(=O)C(NS(=O)(=O)c3cccc4nsnc34)C(C)C)sc2c1 (stereo unspecified)	HT1080-NT tox inconclusive, HT1080 IDH1KD tx inconclusive, TDP1 cell noCPT inconclusive
Cn1c(NC(=O)c2cc(Br)ccc2Cl)cc(=O)n(C)c1=O	none
COc1ccc(OC)c(/C=N/Nc2cc(C)nc(N3CCOCC3)n2)c1	TDP1 cell noCPT 16.4µM, TDP1 cell CPT inconclusive
Cc1cc2nc(-c3nnnn3C3CCCCC3)c(=O)[nH]c2cc1C	TDP1 cell noCPT inconclusive
O=C(O)c1cc(N=Cc2c(O)c3ccccc3oc2=O)ccc1O	HT1080-NT tox inconclusive, HT1080 IDH1KD tx inconclusive, TDP1 cell CPT inconclusive
CCOC(=O)c1c(NC(=O)c2ccc(S(=O)(=O)N3CCCC(C)C3)cc2)sc2c1CC(C)(C)NC2(C)C (stereo unspecified)	TDP1 cell noCPT 21µM, TDP1 cell CPT 16µM (no result: HT1080-NT tox, IL1B secr inh, HT1080 IDH1KD tx)
CCOc1ccc(N(CC)S(=O)(=O)N2CCCC(C(=O)NCc3ccccc3Cl)C2)cc1 (stereo unspecified)	TDP1 cell noCPT 20.6µM, TDP1 cell CPT 20.6µM (no result: HT1080-NT tox, IL1B secr inh, HT1080 IDH1KD tx)
COc1ccc(NC(C)=O)cc1S(=O)(=O)N(C)Cc1c(C)nn(-c2ccccc2)c1C	none
Cc1cc(CNC(=O)c2cccnc2Cl)c2ccccc2n1	HT1080 IDH1KD tx inconclusive, TDP1 cell noCPT inconclusive, TDP1 cell CPT inconclusive
COc1ccc(C2NC(=O)CCC2[N+](=O)[O-])cc1 (stereo unspecified)	none
Cc1cccc(C)c1OCC(O)CN1CCN(c2ccccn2)CC1 (stereo unspecified)	none
COc1cc(CN2CCC(C(=O)NC(c3ccc(F)cc3)c3ccc4ccccc4n3)CC2)cc(OC)c1 (stereo unspecified)	HT1080-NT tox 2.31µM, HT1080 IDH1KD tx 3.26µM, TDP1 cell noCPT 2.91µM, TDP1 cell CPT 3.66µM
CCOC(=O)C1CCN(C(=O)c2ccc(OCC(=O)Nc3cccc(C(F)(F)F)c3)c(OC)c2)CC1	HT1080-NT tox inconclusive, IL1B secr inh inconclusive, TDP1 cell noCPT 9.2µM, TDP1 cell CPT 13µM
CC1=C(CC[C@@H](C)CO)OC2CC3C4CCC5CC(O)CCC5(C)C4CC(=O)C3(C)C12 (stereo partly specified)	IL1B secr inh -66, TDP1 cell noCPT inconclusive, TDP1 cell CPT inconclusive
CCCCc1ccc(NC(=O)CSc2nc3ccccc3nc2N2CCOCC2)cc1	TDP1 cell noCPT 26µM, TDP1 cell CPT inconclusive (no result: HT1080-NT tox, IL1B secr inh, HT1080 IDH1KD tx)
CCN(CC)C(=O)[C@H]1C[C@H](CC(=O)NCCc2ccccn2)C(=O)N2CCc3c([nH]c4cc(-c5ccco5)ccc34)[C@]12C	TDP1 cell noCPT inconclusive, TDP1 cell CPT 18.4µM
CCN(C[C@H]1N[C@@](Cc2ccccc2)(C(=O)OC)[C@H]2C(=O)N(Cc3ccccc3)C(=O)[C@@H]12)S(=O)(=O)c1ccc(F)cc1	TDP1 cell noCPT inconclusive, TDP1 cell CPT 18µM
COc1ccc(C2C3C=CCC(c4cccc(-c5ccc(C)cc5)c4)C3C(=O)N2Cc2ccccc2)cc1Cl (stereo unspecified)	TDP1 cell noCPT 13µM, TDP1 cell CPT 23µM
CCCCCCC1CC(CC(=O)Nc2ccc([N+](=O)[O-])cc2)C(=O)O1 (stereo unspecified)	IL1B secr inh -61, TDP1 cell noCPT inconclusive, TDP1 cell CPT 18µM
Cc1cc(=O)[nH]c(SCC(=O)/C=C2\N(C)c3ccccc3C2(C)C)n1	HT1080 IDH1KD tx inconclusive, TDP1 cell noCPT 9.2µM, TDP1 cell CPT inconclusive
O=C(Nc1cccc(NC(=O)c2cc([N+](=O)[O-])ccc2Cl)n1)c1cc([N+](=O)[O-])ccc1Cl	HT1080-NT tox inconclusive, IL1B secr inh -99.8, HT1080 IDH1KD tx 11.6µM, TDP1 cell noCPT 9.2µM, TDP1 cell CPT 7.31µM
CCN(CC)c1ccc(/C=N/NC(=O)c2ccc([N+](=O)[O-])cc2)cc1	none
Cc1[nH]c2ccccc2c1CCNC(=O)c1c(N)no[n+]1[O-]	none
COc1ccc(C(=O)CN2C(=O)NC3(CCc4ccccc43)C2=O)cc1 (stereo unspecified)	none
CC(=O)Nc1cccc(NC(=O)/C=C/c2ccc(S(=O)(=O)N3CCOCC3)cc2)c1	IL1B secr inh inconclusive, TDP1 cell CPT inconclusive
CCO[C@H]1OC(C(=O)Nc2ccccc2)=C[C@@H](c2ccc(Br)cc2)[C@@H]1CCCO	HT1080-NT tox inconclusive, HT1080 IDH1KD tx inconclusive, TDP1 cell noCPT 18.4µM, TDP1 cell CPT 16.4µM
O=c1c(-c2ccc(F)cc2)nc2cnc(Oc3ccccc3)nc2n1Cc1cccs1	TDP1 cell CPT inconclusive (no result: HT1080-NT tox, IL1B secr inh, HT1080 IDH1KD tx)
O=C1N(Cc2cccnc2)C[C@@H]2C[C@@H](c3ccc4nsnc4c3)N3CCC[C@@]123	TDP1 cell CPT inconclusive
CN1CCN(c2ccc([N+](=O)[O-])cc2C(=O)N2CCOCC2)CC1	none
CCCCNC(=O)C1CC(c2c(Cl)cccc2Cl)=NO1 (stereo unspecified)	TDP1 cell noCPT 9.2µM, TDP1 cell CPT 9.2µM
COC(=O)[C@@]1(Cc2ccc(F)cc2)[C@H]2c3cc(C(=O)N(C)C)n(Cc4ccc(C)o4)c3C[C@H]2CN1C(=O)c1ccccc1	HT1080-NT tox inconclusive, HT1080 IDH1KD tx 21µM, TDP1 cell noCPT 21µM, TDP1 cell CPT 16µM
CCOc1ccc(N(CC(=O)N/N=C/c2cccnc2)S(C)(=O)=O)cc1	none

Compound activity as filed in PubChem BioAssay.
